# 15-hLO inh: 15-hLO (ALOX15) enzyme inhibition; P16050; purified 15hLO-1, xylenol orange hydroperoxide absorbance; Potency, µM (top dose mostly 57.1 µM), without a hit: top-dose activity change, negative = inhibition, most hits filed as inhibitors; actives 1.4% (n = 74,000); further: on the % scale 0 is the no-effect control and ±100 the full control effect; nearly all actives have a fitted effect of over 55% in size
#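 Readout: Fe(III)-xylenol orange absorbance, 573-to-405 nm ratio as reaction progress. Enzyme 40 nM purified human 15hLO-1, substrate 50 uM arachidonic acid, 6 min RT after 15 min compound preincubation; Hepes pH 7.5 buffer with Triton X-100.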
# Hsp90 Hop PPI: changes Hsp90-Hop TPR2A binding signal, up or down. AlphaScreen TPR2A-His6 binding biotin-Hsp90 C-terminal peptide. Potency, µM (doses to about 57 µM), for inactives: at the highest dose activity change, negative = inhibition. actives 0.44% (n = 71,000); active means well fitted curve in either direction with a large enough effect; inconclusive means small, poorly fitted or top-dose-only effect, or another doubt; further: on the % scale 0 is the no-effect control and ±100 the full control effect
# Tau fil binding: tau filament binding; P10636; recombinant tau filaments, thioflavin S fluorescence, 15 h; filaments grown with octadecylsulfate alongside compound; Potency, µM (highest dose often 57.1 µM), for the others: at the top dose activity change, negative = inhibition; actives 2% (n = 71,000);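 further: on the % scale 0 is the no-effect control and ±100 the full control effect; actives lower thioflavin S fluorescence by blocking filaments or displacing dye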
# Target sequence (P10636 whole entry, looked up): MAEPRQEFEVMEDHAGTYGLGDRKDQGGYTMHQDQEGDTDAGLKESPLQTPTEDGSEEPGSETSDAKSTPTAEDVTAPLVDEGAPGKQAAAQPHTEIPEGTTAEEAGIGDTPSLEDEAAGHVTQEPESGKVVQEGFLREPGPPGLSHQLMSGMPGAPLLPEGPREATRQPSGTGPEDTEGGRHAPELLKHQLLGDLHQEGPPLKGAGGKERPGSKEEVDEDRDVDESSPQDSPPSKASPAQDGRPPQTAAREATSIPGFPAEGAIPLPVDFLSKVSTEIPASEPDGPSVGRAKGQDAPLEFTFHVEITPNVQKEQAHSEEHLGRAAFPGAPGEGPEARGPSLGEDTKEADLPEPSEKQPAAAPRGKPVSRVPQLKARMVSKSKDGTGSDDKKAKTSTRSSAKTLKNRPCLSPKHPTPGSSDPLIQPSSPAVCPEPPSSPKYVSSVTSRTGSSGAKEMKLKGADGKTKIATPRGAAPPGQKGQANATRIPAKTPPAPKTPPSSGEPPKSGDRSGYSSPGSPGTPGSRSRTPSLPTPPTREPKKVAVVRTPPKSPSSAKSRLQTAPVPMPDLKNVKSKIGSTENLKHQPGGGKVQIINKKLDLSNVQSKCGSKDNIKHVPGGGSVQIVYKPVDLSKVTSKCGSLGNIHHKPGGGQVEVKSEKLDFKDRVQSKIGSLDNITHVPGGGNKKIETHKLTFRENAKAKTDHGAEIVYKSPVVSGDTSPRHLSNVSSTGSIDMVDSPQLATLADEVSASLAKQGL
#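 His-tagged recombinant human tau (exons 2, 3, 10; 1 uM final) fibrillized with 30 uM sodium octadecylsulfate, 15 h at 37 C, in pH 7.4 HEPES buffer with 10 uM thioflavine S and 5 mM DTT. Reduced ThS fluorescence (450/510 nm) marks activity.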
# USP2a inh: blocks human ubiquitin-specific protease USP2a; O75604; USP2a enzymatic assay, qHTS inhibition; Potency, µM (titrated, usually from 38.3 µM), for the others: at the top dose activity change, negative = inhibition, usual class: inhibitors; actives 0.1% (n = 60,000); further: nearly all actives have a fitted effect of over 60% in size
#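 20 nM USP2 core + cpd, 30 min RT; add 20 nM Ub-PLA2/20 uM NBD C6-HPC; read Ex460/Em535 at 0 h and 2.5 h. Normalized to NEM; qHTS curve fit/classification.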
# * marks the source's active call; other numbers are inactive results; ? = inconclusive; nt = no result shown; [ ] = remark or other dose. Rows were chosen to be rich in hits. Some 3.2% of all compounds tested hit in one or more screens of this group. Unless noted, the call rests on the fitted dose curve; in most records, active means well fitted curve in the direction sought with a large enough effect; inconclusive means small, poorly fitted or top-dose-only effect, or another doubt; inactive means no such curve, though single readings can be large; an effect the other way counts as inactive or inconclusive. Potency means the concentration at half of the fitted maximal effect.
SMILES,15-hLO inh,Hsp90 Hop PPI,Tau fil binding,USP2a inh
COc1ccccc1CNC(=O)Nc1cccs1,13µM*,nt,nt,nt
O=C(CN1CC(c2ccccc2)CC1=O)Nc1ccc2c(c1)OCO2 (configuration not stated),0%,-7%,25µM*,nt
CC1(C)OCC(CSC2=C(SCC3COC(C)(C)O3)C(=O)c3ncccc3C2=O)O1 (configuration not stated),?,16µM*,16µM*,nt
O=c1c(-c2ccc(Cl)cc2)nc2cncnc2n1Cc1ccc(F)cc1,-2%,2%,?,97%
CN(C)CC(=O)N1c2ccccc2CCc2ccc(NC(=O)c3ccc(N)cc3)cc21,-6%,-17%,16µM*,22%
CCCn1c(=N)c(C(=O)NCc2ccc3c(c2)OCO3)cc2c(=O)n3cccc(C)c3nc21,-13%,-2%,1.6µM*,27%
Cc1onc(-c2ccccc2Cl)c1C(=O)NC1C(=O)N2C1SC(C)(C)C2C(=O)O (configuration not stated),1%,nt,nt,8%
CCOc1ccc(/C=C/C(=O)c2cccs2)cc1,-3%[25.6 µM],nt,nt,nt
CCOC(=O)c1cc2occc2n1CCCN1C(=O)c2ccccc2C1=O,-19%,?,16µM*,-6%
O=C1CS/C(=N\C(=O)N2c3ccccc3Sc3ccccc32)N1,?,-13%[11 µM],3.2µM*,29%[7.66 µM]
CCn1c(C)cc(=S)c2ccccc21,-26%,-4%,5µM*,2%
COc1ccc(OC)c(N2Cc3cc(C)c(C)cc3C2)c1,-16%,?,16µM*,17%
COc1ccc(Cn2c3nc4ccccc4nc3c3c(=O)n(Cc4ccco4)c(C)nc32)cc1,-28%,-5%,?,40%
COc1ccccc1CN1CCC2(CCNCC2)CC1,17%,-4%,-10%,38%
CCCc1nc2sc3ccccc3c(=O)c2c(=O)n1Cc1ccco1,-19%,-4%,16µM*,34%
Cc1ccc(CCNC(=O)C2CCN(S(=O)(=O)c3cccc4nonc34)CC2)cc1,-7%,-4%,-10%,7%
CC(C)Oc1ccc(C(=O)Nc2ccc(N3CCCC3)cc2)cc1,1.3µM*,?,2µM*,28%[7.66 µM]
COC(=O)N1CCC2(CCN(C(=O)NC(C)C)CC2)CC1,0%,-8%,17%,-3%
COC(=O)C1=C(C)NC(C)=C(C(=O)OC)C1c1ccc(N(C)C)cc1,-11%,-7%,-14%,-2%
C[C@](N)(C(=O)O)c1ccc(-c2nn[nH]n2)cc1,-25%[25.6 µM],-5%,?,nt
COc1cc2cc(C(c3nnnn3C3CCCC3)N3CCc4ccccc43)c(=O)[nH]c2cc1OC (configuration not stated),20µM*,?,-1%,?
CC(=O)CCc1oc2ccc(NC(C)=O)cc2c1-c1ccc(C)o1,16µM*,-9%,8%,4%
COc1ccc(CCn2c(-c3ccco3)nc3nc4ccccc4nc32)cc1,-5%,4%,13µM*,26%
CCC(=O)Nc1ccc(Nc2ccccc2)cc1,-2%,-5%,?,7%
CN(C)CCCc1c2ccccc2nc2ccc(Cl)cc12,4%[11.4 µM],1%[11 µM],-12%[11.4 µM],nt
SMILES,15-hLO inh,Hsp90 Hop PPI,Tau fil binding,USP2a inh
CCSc1nnc(-c2ccc(Cl)cc2Cl)o1,3.2µM*,24%[11 µM],2%[11.4 µM],0%[7.66 µM]
CCOC(=O)c1oc2ccccc2c1NC(=O)c1cccc(OC)c1OC,-11%,?,-7%,-6%
Cc1ccc(C2C3=C(CC(C)(C)CC3=O)Nc3[nH]c(=S)[nH]c(=O)c32)cc1 (configuration not stated),20µM*,-12%,8%,?
COCCn1c(=N)c(C(=O)NCCc2ccc(OC)cc2)cc2c(=O)n3cccc(C)c3nc21,-8%,-2%,2µM*,19%
COc1ccc(OC)c(N2C(=O)C(Cl)=C(N3CCCCC3)C2=O)c1,-6%[11.4 µM],-7%[11 µM],-6%[11.4 µM],11%[7.66 µM]
O=C(Nc1ccc2nc(-c3ccco3)c(-c3ccco3)nc2c1)N1CCCCCC1,5µM*,?,1.3µM*,-3%
CCN1CCN(Cc2ccc(NC(=O)Nc3ccccc3OC)cc2)CC1,3.2µM*,?,1%,nt
CCCc1cc(C(=O)N2CCN(c3ccccc3C)CC2)cs1,?,?,-26%,?
COc1cccc(Cn2c(=O)c(-c3cccc(F)c3)nc3cncnc32)c1,-22%,-14%,13µM*,18%
COc1ccc(C(C(=O)NC2CCCC2)N(C(=O)c2ccco2)c2ccc3c(c2)OCO3)cc1OC (configuration not stated),10%,-5%,-10%,nt
CCNc1ncc2nc(CCc3ccccc3)c(=O)n(C)c2n1,25µM*,9%,418%,74%
COC(=O)C1(C)C=C2C(=C(c3ccccc3)C(=O)C2C)CN1 (configuration not stated),nt,-3%,107%,nt
CC(C)c1ccc(NC(=O)C2CC(=O)N=C(N)S2)cc1 (configuration not stated),25µM*,-5%,-10%,4%
N#CC1=C(N)N=C(SCc2ccccc2)C(C(N)=O)C12CCCCC2 (configuration not stated),-16%,-15%,6.3µM*,-1%
CCC(C)n1c(-c2cccs2)nc2nc3ccccc3nc21 (configuration not stated),-12%,11%,13µM*,-12%
N#CC1=C(N)N(c2ccccc2)C2=C(C(=O)CCC2)C1c1cccs1 (configuration not stated),?,-21%,20µM*,25%
CC(C)C(C(=O)NCc1ccco1)N(C(=O)CNS(=O)(=O)c1ccccc1)C1CCCC1 (configuration not stated),-1%,-1%,-11%,nt
O=C1CSC(=Nc2ccccc2Cl)N1,5%,-4%,-6%,-2%
CCOC(=O)N/N=C1/C[C@@H](O)[C@@H](O)[C@@H]2[C@@H]3C(=O)N(C(C)(C)C)C(=O)[C@H]3CC[C@@H]12,7%[11.4 µM],nt,nt,nt
O=c1c(-c2cc(F)cc(F)c2)nc2cncnc2n1Cc1ccccc1,11%,-5%,32µM*,45%

# Assay outcomes as filed in PubChem.
